Inconclusive results are not listed. Activity calls are given as the source filed them. The calls were made as follows, unless noted: active = hit-call score of the fitted dose curve at least 0.9, where 1 is the maximum; inconclusive = response in the unintended direction; inactive = score below 0.9.
Key:
[1] = Tanguay_ZF_120hpf_PFIN_legacy: (Legacy) Oregon State University Tanguay Lab 120 Hour Post-fertilization zebrafish Assay for Pectoral Fin Malformation (AID 2283648);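 also: each larva judged yes or no for fin defect by brightfield with dead larvae skipped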
In short: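 Dechorionated Tropical 5D wild-type zebrafish embryos, one per well, statically exposed from 6 to 120 hpf at 28C with 0.64% DMSO final. Pectoral fin malformation scored present/absent by brightfield at 120 hpf; not scored in dead embryos.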

[2] = Tanguay_ZF_120hpf_CFIN_legacy: (Legacy) Oregon State University Tanguay Lab 120 Hour Post-fertilization zebrafish Assay for Caudal Fin Malformation (AID 2283649)
In short: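 Binary brightfield scoring of caudal fin defects at 120 hpf after static, light-shielded exposure at 28C from 6 hpf. Tropical 5D embryos, chorion removed with pronase at 4 hpf, final DMSO 0.64%.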

[3] = Tanguay_ZF_120hpf_PIG_legacy: (Legacy) Oregon State University Tanguay Lab 120 Hour Post-fertilization zebrafish Assay for Pigmentation Malformation (AID 2283650)
In short: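 Dechorionated Tropical 5D wild-type embryos, one per well from 6 hpf, statically exposed at 28C in the dark until 120 hpf, 0.64% DMSO final. Pigmentation scored present/absent by brightfield microscopy; dead embryos not scored; fitted versus DMSO.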

[4] = Tanguay_ZF_120hpf_CIRC_legacy: (Legacy) Oregon State University Tanguay Lab 120 Hour Post-fertilization zebrafish Assay for Circulatory Malformation (AID 2283651)
In short: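 Using wild-type Tropical 5D zebrafish, we exposed dechorionated embryos from 6 to 120 hpf in embryo medium with 0.64% DMSO. Circulatory defects were scored as present or absent; 5uM trimethyltin chloride served as positive control.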

[5] = read-out: kallikrein-3 (KLK3), KLK3 (gene 354); test: LTEA_HepaRG_KLK3: Life Technologies and Expression Analysis (LTEA) Assay for kallikrein-3 (KLK3) using HepaRG (AID 2283652; active = hit-call score of the fitted dose curve at least 0.9, where 1 is the maximum; inactive = score below 0.9); details: mRNA level, 48 h; actives raise or lower the signal
In short: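 Differentiated human HepaRG cells in serum-free induction medium exposed 48 h in duplicate, eight-point half-log series from 100 uM in 0.5% DMSO. KLK3 mRNA by qRT-PCR, normalised to ACTB, GAPDH, POLR2A; bidirectional fit versus DMSO.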

[6] = read-out: solute carrier (SLC22A6), SLC22A6 (gene 9356); test: LTEA_HepaRG_SLC22A6: Life Technologies and Expression Analysis (LTEA) Assay for solute carrier (SLC22A6) using HepaRG (AID 2283653; active = hit-call score of the fitted dose curve at least 0.9, where 1 is the maximum; inactive = score below 0.9); details: mRNA level, 48 h; actives raise or lower the signal
In short: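 SLC22A6 transcript was measured by TaqMan qRT-PCR, normalized to three housekeeping genes, after 48 h duplicate exposure of HepaRG cells (100 uM top, half-log steps, 0.5% DMSO); bidirectional fit against vehicle.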

[7] = Tanguay_ZF_120hpf_SWIM_legacy: (Legacy) Oregon State University Tanguay Lab 120 Hour Post-fertilization zebrafish Assay for Swim Bladder Malformation (AID 2283654);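 also: swim bladder malformation in each larva scored yes or no under brightfield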
In short: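 Dechorionated wild-type Tropical 5D zebrafish embryos, one per well from 6 hpf, were statically exposed at 28C until 120 hpf in 0.64% DMSO. Swim bladder malformation scored as present/absent by brightfield microscopy; not scored in dead larvae.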

[8] = Tanguay_ZF_120hpf_TRUN_legacy: (Legacy) Oregon State University Tanguay Lab 120 Hour Post-fertilization zebrafish Assay for Truncated Body (AID 2283655)
In short: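 Binary presence/absence of truncated body is recorded at 120 hpf by brightfield, with non-mortality endpoints skipped after death. Exposure is static from 6 hpf in sealed dark plates at 28C, using dechorionated wild-type zebrafish, 0.64% DMSO.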

[9] = read-out: solute carrier (SLC10A1), SLC10A1 (gene 6554); test: LTEA_HepaRG_SLC10A1: Life Technologies and Expression Analysis (LTEA) Assay for solute carrier (SLC10A1) using HepaRG (AID 2283657; active = hit-call score of the fitted dose curve at least 0.9, where 1 is the maximum; inactive = score below 0.9); details: mRNA level, 48 h; actives raise or lower the signal
In short: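 HepaRG cells (single lot) exposed 48 h in serum-free induction medium, 8-point half-log series from 100 uM top in 0.5% DMSO, duplicate. SLC10A1 mRNA by qRT-PCR normalised to ACTB, GAPDH, POLR2A; bidirectional fit versus DMSO.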

[10] = read-out: matrix metalloproteinase-1 (MMP1), MMP1 (gene 4312); test: LTEA_HepaRG_MMP1: Life Technologies and Expression Analysis (LTEA) Assay for matrix metalloproteinase-1 (MMP1) using HepaRG (AID 2283658; active = hit-call score of the fitted dose curve at least 0.9, where 1 is the maximum; inactive = score below 0.9); details: mRNA level, 48 h; actives raise or lower the signal
In short: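 qRT-PCR (TaqMan, Fluidigm arrays) of MMP1 transcript, normalized against three housekeeping genes and fitted in both directions relative to 0.5% DMSO vehicle. Human HepaRG cultures received duplicate 48 h exposures across 8 points, highest 100 uM with half-log steps.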

[11] = read-out: ABC Transporter (ABCB1), ABCB1 (gene 5243); test: CLD_ABCB1_6hr: CellzDirect (CLD) Gene Expression Assay for ABC Transporter (ABCB1) at 6 hours (AID 2283659);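 also: hits raise ABCB1 transcript above the DMSO vehicle baseline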
In short: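 Primary human hepatocytes (two donor preparations) dosed daily for two days with chemicals at multiple concentrations, 0.2% DMSO vehicle; harvested 6 h post-dose. ABCB1 mRNA induction quantified by qNPA chemiluminescence; gain-of-signal fitted versus DMSO.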

[12] = Tanguay_ZF_120hpf_TR_legacy: (Legacy) Oregon State University Tanguay Lab 120 Hour Post-fertilization zebrafish Assay for Touch Response (AID 2283667)
In short: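 Tropical 5D wild-type zebrafish embryos statically exposed to 120 hpf at 28°C, sealed and dark-covered, 0.64% DMSO final; touch response scored as present/absent by brightfield microscopy at 120 hpf. Trimethyltin chloride 5 uM positive control; dead embryos not scored.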

[13] = Tanguay_ZF_120hpf_NC_legacy: (Legacy) Oregon State University Tanguay Lab 120 Hour Post-fertilization zebrafish Assay for Notochord and Tail Malformation (AID 2283656)
In short: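 Dechorionated 5D zebrafish, 1/well from 6 hpf; static exposure to 120 hpf, 28C, sealed, dark; final DMSO 0.64% v/v. NC scored binary (present/absent); dead embryos not scored. Fit vs DMSO baseline, gain direction.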

[14] = tested on: Thyroperoxidase (TPO), gene 54314; test: CCTE_Simmons_AUR_rTPO: CCTE's Amplex UltraRed Assay for Thyroperoxidase (TPO) Inhibition, Simmons Lab (AID 2283662);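 also: potency for loss of signal meaning inhibition of peroxidase activity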
In short: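 Rat thyroid microsomal TPO + 25 uM AUR in 200 mM K phosphate; cpd 5 nM–87.5 uM [final], 8 conc, 0.5% DMSO; 300 uM H2O2 starts rxn; 37C dark 30 min; endpoint FI 544/590 nm; n=3.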

[15] = read-out: xenobiotic metabolism (CYP1A1), CYP1A1 (gene 1543); test: CLD_CYP1A1_6hr: CellzDirect (CLD) Gene Expression Assay for xenobiotic metabolism (CYP1A1) at 6 hours (AID 2283661);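 as to AC50: potency for transcript induction above DMSO vehicle baseline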
In short: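 Primary human hepatocytes from two donors, compound versus 0.2% DMSO vehicle. CYP1A1 mRNA measured 6 h after dosing by quantitative nuclease protection assay with chemiluminescent read-out; induction fitted relative to DMSO, cytotoxicity flagged by microscopy.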

[16] = read-out: xenobiotic metabolism (CYP1A2), CYP1A2 (gene 1544); test: CLD_CYP1A2_6hr: CellzDirect (CLD) Gene Expression Assay for xenobiotic metabolism (CYP1A2) at 6 hours (AID 2283663);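 as to AC50: potency is for induction meaning a rise in mRNA above DMSO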
In short: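 Primary human hepatocytes from two donor preparations, dosed daily with multiple concentrations in 0.2% DMSO and harvested at 6 h. CYP1A2 mRNA induction measured by chemiluminescent qNPA, gain of signal fitted against DMSO; cytotoxicity flagged morphologically.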

[17] = read-out: sulfotransferase (SULT2A), SULT2A1 (gene 6822); test: CLD_SULT2A_6hr: CellzDirect (CLD) Gene Expression Assay for sulfotransferase (SULT2A) at 6 hours (AID 2283669);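 also: hits raise transcript level above the DMSO vehicle baseline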
In short: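 Primary human hepatocytes from two donor preparations were dosed daily with chemicals or 0.2% DMSO and harvested at 6 h. Transcript induction read by qNPA chemiluminescence, fitted for gain of signal relative to DMSO; morphology-based cytotoxicity annotated.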

[18] = read-out: Broad substrate specificity ATP-binding cassette transporter ABCG2 (Homo sapiens) (UniProt Q9UNQ0); test: CLD_ABCG2_6hr: CellzDirect (CLD) Gene Expression Assay for ABC Transporter (ABCG2) at 6 hours (AID 2283660)
In short: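 Primary human hepatocytes dosed daily with chemicals at multiple concentrations (0.2% DMSO vehicle), harvested 6 h after dosing. ABCG2 mRNA induction read by quantitative nuclease protection assay (qNPA) chemiluminescence; gain of signal fitted against DMSO baseline.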

[19] = CLD_ACTIN_24hr: CellzDirect (CLD) Gene Expression Assay for Baseline Control (Actin) at 24 hours (AID 2283670)
In short: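 Primary human hepatocytes dosed over multiple concentrations with 0.2% DMSO vehicle; actin mRNA measured at 24 h by qNPA chemiluminescence. Background control endpoint, fitted as gain of signal versus DMSO.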

[20] = read-out: alkyl and aryl transferase (GSTA2), GSTA2 (gene 2939); test: CLD_GSTA2_6hr: CellzDirect (CLD) Gene Expression Assay for alkyl and aryl transferase (GSTA2) at 6 hours (AID 2283666)
In short: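 Primary human hepatocytes from two donor preparations were dosed daily with fresh compound at multiple concentrations, 0.2% DMSO vehicle. GSTA2 mRNA was measured at 6 hours by qNPA chemiluminescence; induction fitted relative to DMSO, with cytotoxicity flagged morphologically.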

Measured: AC50

Broad substrate specificity ATP-binding cassette transporter ABCG2 (Homo sapiens), sequence (Q9UNQ0 whole entry, looked up): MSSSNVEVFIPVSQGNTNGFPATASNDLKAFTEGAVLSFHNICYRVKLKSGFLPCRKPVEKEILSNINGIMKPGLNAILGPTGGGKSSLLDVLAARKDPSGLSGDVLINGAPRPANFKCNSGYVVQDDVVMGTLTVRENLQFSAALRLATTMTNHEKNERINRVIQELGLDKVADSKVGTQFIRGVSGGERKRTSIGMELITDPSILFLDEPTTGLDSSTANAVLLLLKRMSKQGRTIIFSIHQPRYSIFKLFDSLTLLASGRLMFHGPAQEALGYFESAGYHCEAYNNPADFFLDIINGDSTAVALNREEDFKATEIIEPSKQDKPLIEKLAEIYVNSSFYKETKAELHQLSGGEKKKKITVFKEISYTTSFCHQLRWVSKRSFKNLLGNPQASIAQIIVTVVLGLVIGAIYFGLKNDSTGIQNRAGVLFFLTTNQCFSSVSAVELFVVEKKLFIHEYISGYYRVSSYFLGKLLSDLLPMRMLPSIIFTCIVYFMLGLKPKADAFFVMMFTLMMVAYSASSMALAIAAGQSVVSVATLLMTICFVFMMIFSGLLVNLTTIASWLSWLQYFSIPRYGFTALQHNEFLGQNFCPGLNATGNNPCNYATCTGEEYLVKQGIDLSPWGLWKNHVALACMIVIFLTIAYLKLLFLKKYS

CC(C)Oc1cccc(NC(=O)c2ccccc2C(F)(F)F)c1
active: [9] 74 µM
not listed: [13] | [14] | [15] | [16] | [17] | [18] | [19] | [20]
inactive: all other assays above

CCN(CC)c1nc(C)cc(OP(=S)(OC)OC)n1
inactive: [1] | [2] | [3] | [7] | [8] | [13] | [12]
active: [14] 19.1 µM

CCOC(=O)C(C)OC(=O)c1cc(Oc2ccc(C(F)(F)F)cc2Cl)ccc1[N+](=O)[O-] (configuration not stated)
active: [15] 4.58 µM
inactive: [1] | [2] | [4] | [7] | [8] | [13] | [11] | [12]

O=C(Nc1ccccc1-c1ccc(Cl)cc1)c1cccnc1Cl
active: [15] 2.46 µM
inactive: [1] | [3] | [4] | [7] | [8] | [11] | [12]

CCCCC(C#N)(Cn1cncn1)c1ccc(Cl)cc1 (configuration not stated)
active: [8] 48 µM | [9] 83.9 µM | [12] 50.7 µM
inactive: [2] | [3] | [4] | [6] | [7] | [13] | [10] | [11] | [16]

Cc1cc(C)nc(Nc2ccccc2)n1
active: [16] 3.97 µM
inactive: [1] | [2] | [3] | [4] | [7] | [8] | [13] | [12] | [17]

C=CCOC(=O)C(C)(C)OC(=O)c1cc(-n2c(=O)cc(C(F)(F)F)n(C)c2=O)ccc1Cl
inactive: [1] | [2] | [3] | [4] | [8] | [11] | [18]

CS(=O)(=O)c1ccc(C(=O)C2C(=O)CCCC2=O)c([N+](=O)[O-])c1
active: [14] 30.6 µM
not listed: [1] | [5] | [6] | [9] | [10] | [15] | [17] | [20]
inactive: all other assays above

N#CN=C1SCCN1Cc1ccc(Cl)nc1
inactive: [1] | [2] | [3] | [4] | [7] | [8] | [11] | [18] | [12] | [19]

CN=C=S
not listed: [5] | [13] | [14] | [16] | [17] | [19]
inactive: all other assays above

CC1(C)CON(Cc2ccccc2Cl)C1=O
not listed: [5] | [6] | [9] | [10] | [14] | [16] | [20]
inactive: all other assays above

CCN(CC)C(=O)C(C)Oc1cccc2ccccc12 (configuration not stated)
active: [15] 3.97 µM | [14] 26.3 µM
inactive: [1] | [2] | [3] | [4] | [7] | [8] | [13] | [12]

COCc1cnc(C2=NC(C)(C(C)C)C(=O)N2)c(C(=O)O)c1 (configuration not stated)
inactive: [1] | [2] | [3] | [4] | [7] | [8] | [11] | [18] | [12] | [17] | [19]

CC(C)(C)C(=O)C(Oc1ccc(Cl)cc1)n1cncn1 (configuration not stated)
inactive: [2] | [3] | [4] | [7] | [8] | [13] | [11] | [18] | [12] | [17]
active: [15] 3.97 µM

CSC(=O)c1c(C(F)F)nc(C(F)(F)F)c(C(=O)SC)c1CC(C)C
inactive: [1] | [2] | [4] | [7] | [8] | [13] | [12] | [19]
active: [15] 5.31 µM

CCCC(=NOCC)C1=C(O)CC(CC(C)SCC)CC1=O (configuration not stated)
inactive: [1] | [2] | [3] | [4] | [7] | [8] | [13] | [11] | [18] | [12] | [17]

From PubChem BioAssay (EPA / NIEHS)
